Screening results (PubChem)
DT40 TDP1 CPT = DT40-hTDP1 cell growth loss with CPT. Potency, µM (titrated, usually from 46.2 µM), hits mostly inhibitors. 12% of 420,000 active. AID 686979. chicken DT40 Tdp1-/-;hTDP1 cells + 20 nM CPT, ATP luminescence, 48 h; note: nearly all actives have a fitted effect of over 55% in size
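Chicken DT40 Tdp1-/- cells stably complemented with human TDP1 were seeded at 400 cells/well in medium containing 20 nM camptothecin, exposed to pin-transferred compounds, and grown at 37 °C for at least 48 hr. Viability was read as ATP luminescence.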
KB-V1 cytotox = kills drug-selected multidrug resistant KB-V1 cells. KB-V1 MDR cells viability, CellTiter-Glo, 72 h. Potency, µM (doses to about 46.1 µM), usual class: cytotoxic. 3.4% of 400,000 active. AID 1347076; note: nearly all actives have a fitted effect of over 60% in size
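Potencies derive from concentration-effect curves fitted to normalized luminescence (CellTiter-Glo) of KB-V1 cells treated for 72 h at 37 degrees C in phenol-red-free DMEM containing 10% FBS.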
HT1080NT lethal = kills 2HG-producing HT-1080-NT fibrosarcoma cells | HT-1080-NT fibrosarcoma viability, CellTiter-Glo ATP luminescence, 48 h | 1.6% of 360,000 active | Potency, µM (doses to about 46.1 µM), hits mostly cytotoxic;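 note: NT is the 2HG producing partner of a matched IDH1 knockdown line; nearly all actives have a fitted effect of over 55% in size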
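Fibrosarcoma NT cells, 750 per well in 5% FBS RPMI, were exposed to compound for 48 hours. Viability: CellTiter-Glo luminescence.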
KB-3-1 cytotox = KB-3-1 parental cell cytotoxicity | Potency, µM (series often up to 46.1 µM), most hits filed as cytotoxic | 1.4% of 400,000 active | KB-3-1 viability, CellTiter-Glo ATP luminescence, 72 h; note: nearly all actives have a fitted effect of over 60% in size
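Parental KB-3-1 adenocarcinoma cells in phenol-red-free DMEM with 10% FBS were pin-treated with compounds at several concentrations, incubated 72 h at 37 °C, and viability read by CellTiter-Glo luminescence; concentration-effect curves were fitted after normalization.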
HT1080 IDH1KD tx = kills HT-1080 cells with IDH1 knockdown; HT-1080 IDH1 knockdown viability, ATP luminescence, 48 h; Potency, µM (titrated, usually from 46.1 µM), most hits filed as cytotoxic; 2% of 360,000 active; AID 686971
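Knockdown cells (IDH1KD HT-1080) received compounds 2 h after plating at 750 cells/well and were kept 48 h at 37 °C in 5% FBS RPMI. A CellTiter-Glo luminescence read gave % activity for curve fitting.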
TDP1 cell noCPT = qHTS for Inhibitors of human tyrosyl-DNA phosphodiesterase 1 (TDP1): qHTS in cells in absence of CPT. Potency, µM (series often up to 46.2 µM), actives largely listed as inhibitors. 15% of 420,000 active. AID 686978, 2013. DT40 Tdp1-/- hTDP1 cells, no CPT, ATP luminescence, 48 h; note: nearly all actives have a fitted effect of over 55% in size
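No-CPT arm: Tdp1-/-;hTDP1 DT40 cells (400/well) plus compounds, incubated ≥48 hr at 37 °C. Readout CellTiter-Glo luminescence.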
Hits are given with their value; n = inactive; u = inconclusive; x = no result given. Rows were chosen to be rich in hits. Some 19% of all compounds tested hit in one or more screens of this group. Calls come from the whole dose curve; as a rule, active = well fitted curve in the direction sought with a large enough effect; inconclusive = small, poorly fitted or top-dose-only effect, or another doubt; inactive = no such curve, though single readings can be large; an effect the other way counts as inactive or inconclusive.

SMILES	DT40 TDP1 CPT	KB-V1 cytotox	HT1080NT lethal	KB-3-1 cytotox	HT1080 IDH1KD tx	TDP1 cell noCPT
C/C(=N\NC(=O)COc1ccccc1-c1ccccc1)c1cccnc1	u	u	n	n	n	20.6µM
COc1ccc(C)cc1NC(=O)CCCN1C(=O)C(c2ccccc2)Oc2cccnc21 (stereo not given)	u	n	n	n	n	u
COc1ccc(-c2cc(C(F)(F)F)nc(SCC(=O)NCc3ccc(OC)c(OC)c3)n2)cc1	23.1µM	n	x	n	x	u
CC(C)C(=O)n1nc(-c2cccnc2)nc1NCc1ccc(F)cc1	n	n	n	n	n	n
COc1ccc(OCc2cc(C(=O)NCC(C)Oc3cccnc3)no2)c(Cl)c1 (stereo not given)	u	u	n	n	n	u
Cn1c(C(=O)N2CCCC(C(=O)NCCCSC3CCCCC3)C2)cc2sccc21 (stereo not given)	u	8.2µM	n	n	n	n
CCOC(=O)c1ccc2ncc3c(-c4ccccc4)nn(-c4ccc(F)c(Cl)c4)c3c2c1	n	n	x	n	x	n
O=C1NC(=Nc2ccccc2)SC1Cc1cccc(Cl)c1Cl (stereo not given)	n	n	n	n	n	n
Cc1ccc(-c2csc3nc4c5ccccc5c(NCCCN(C)C)nn4c(=O)c23)cc1	u	n	n	u	n	18.4µM
COc1ccc(CCn2c(-c3ccc(F)cc3)nc3c(c(=O)c4ccccc4n3C)c2=O)cc1OC	n	n	n	n	n	n
CN1CCN(Cc2cc(COCc3ccccc3)c3cccnc3c2O)CC1	3.3µM	u	u	u	u	3.3µM
CC(=O)Nc1ccc(NS(=O)(=O)c2ccc(C)cc2)c([N+](=O)[O-])c1	n	n	n	n	n	n
CCCn1c(N)c(CC)c(=O)[nH]c1=O	n	n	n	n	n	n
COc1ccc(C(CNC(=O)C(CCSC)NC(=O)c2ccccc2Cl)N2CCCCC2)cc1 (stereo not given)	n	23µM	n	n	n	n
CC(=O)c1cc(-c2ccc(F)cc2)n(CC(=O)NC2CCCCCC2)c1C	u	n	x	n	x	16µM
COc1ccc(C)cc1NC(=O)CSc1nc(=O)n(Cc2ccco2)c2c1CCC2	u	n	x	n	x	u
CCCn1cc(CN2CCC(C(=O)Nc3cccc(-c4cscn4)c3)CC2)c(C)n1	u	n	n	u	n	u
COC(=O)c1ccccc1Sc1ncnc2onc(C)c12	15µM	n	u	n	u	u
CCOC(=O)c1c(N)sc(N)c1C(=O)OCC	4.61µM	n	n	n	n	5.17µM
CC(=O)c1ccc(N2CCN(C(=O)/C=C/c3ccc4ccccc4n3)CC2)cc1	u	u	n	n	n	15µM
O=C(CSc1ncc(-c2ccccc2)nn1)NCc1ccco1	n	n	n	n	n	n
CC(=O)N(c1ccc2oc(=O)sc2c1)S(=O)(=O)c1ccc(C(=O)O)cc1	n	n	n	n	n	n
O=C(Nc1cccc(C(F)(F)F)c1)N1CC2CCCN2c2ccccc21 (stereo not given)	u	n	x	n	x	u
C#CCOCCOCCOCCNc1nc(N2CCN(C(=O)C([C@@H](C)CC)n3cc(C(N)Cc4ccc(O)cc4)nn3)CC2)nc(N2CCN(C(=O)[C@H](CCC(=O)O)n3cc(C(N)CO)nn3)CC2)n1 (stereo not given in full)	n	n	n	n	n	n
COC(=O)c1c(C)nc2nonc2c1N	n	n	n	n	n	n
SMILES	DT40 TDP1 CPT	KB-V1 cytotox	HT1080NT lethal	KB-3-1 cytotox	HT1080 IDH1KD tx	TDP1 cell noCPT
CCOc1ccc(C(=O)NC(=S)Nc2cccc(NC(=O)c3ccco3)c2)cc1[N+](=O)[O-]	u	u	n	18µM	n	15µM
CCOC(=O)Nc1ccc2c(c1)N(C(=O)N1CCN(C)CC1)c1ccccc1CC2	n	n	u	n	u	u
O=C(CSC1=Nc2ccccc2N=C(c2ccc(F)cc2)C1)NCc1ccc(Cl)cc1	21µM	n	x	n	x	u
O=C(Nc1nc(-c2ccccn2)cs1)c1ccc(-c2ccccc2F)o1	5.8µM	n	u	u	u	10µM
CCOC(=O)C(C)n1ncn2cccc2c1=O (stereo not given)	n	n	n	n	n	n
COc1ccc(C2CC(c3cccs3)=NN2C(=O)CCl)cc1OC (stereo not given)	2.6µM	u	4.6µM	u	7.3µM	3.3µM
Cc1cccc(NCc2nc3ccccc3n2Cc2ccccc2)c1	14.6µM	u	n	n	u	u
COc1ccc(NC(=O)Cn2ncc3c2-c2ccccc2OC3)cc1Cl	u	u	x	u	x	15µM
Cc1ccc(C(=O)NC(=S)Nc2ccccc2N2CCOCC2)cc1C	25.9µM	n	u	u	u	u
CCOC(=O)C1CCCN(S(=O)(=O)c2ccc3ccccc3c2)C1 (stereo not given)	n	n	n	n	n	u
COc1cc2ccc(-c3ccc4ccccc4n3)cc2cc1OC	u	u	n	u	n	6.5µM
CC1(C)CC(=O)C(=Cc2cn(-c3ccccc3)nc2-c2ccccc2)C(=O)C1	23.1µM	u	n	n	n	23.1µM
Cc1ccc(-c2cc(C(=O)N3N=C(C(F)F)CC3(O)C(F)F)c3ccccc3n2)cc1C (stereo not given)	18.4µM	u	u	n	u	u
COc1cc(O)c(C(CCN2CCN(c3ccccc3)CC2)c2ccc(N(C)C)cc2)c(OC)c1 (stereo not given)	13µM	u	n	n	n	21µM
COc1ccccc1C(=O)NCC(=O)N/N=C/c1cccc(Cl)c1	n	n	n	n	n	n
COc1cc(CNc2ccc(N3CCOCC3)cc2)cc(Br)c1OC	u	n	n	n	n	16µM
COc1cccc(C(=O)NNS(=O)(=O)c2ccccc2)c1	n	n	n	n	n	n
COC(=O)CNC(c1ccccc1Cl)c1cc(Br)ccc1NS(=O)(=O)c1ccc(C)cc1 (stereo not given)	u	18.4µM	n	u	n	16.4µM
CCc1nnc2c(Nc3ccc(Br)c(C)c3)nc3ccccc3n12	n	n	x	n	x	n
CC(=O)Nc1cc(-c2ccc(N(C)C)cc2)cn2c(-c3ccc(F)c(Cl)c3)cnc12	18µM	n	u	n	u	15µM
COc1ccc(CCN(C)S(=O)(=O)c2cn(C)c(=O)n(C)c2=O)cc1OC	n	n	n	n	n	n
COc1ccc2oc(=O)c(-c3nc4ccc(C)cc4[nH]3)cc2c1	1µM	u	x	n	x	1.5µM
CCOc1ccc(NS(=O)(=O)c2ccc3c(c2)oc(=O)n3C)cc1	n	15µM	n	n	n	u
O=C(Cn1c(-c2ccccc2)noc1=O)Nc1ccc(S(=O)(=O)N2CCOCC2)cc1	n	n	n	n	n	n
COc1ccc(N=C2C(=O)N3c4c(cccc42)C(C)=CC3(C)C)cc1	5.2µM	u	n	n	n	2.6µM
